Test results from ChEMBL document CHEMBL3988442, “University of Dundee, Small-Polar-MMV Screening Library” (2021).
For some assays here: Measured potencies and affinities stand elsewhere.

What was measured:
Set-up in all cases: scale not given: direction of the effect not stated beside the values
[1] = molecular target: Protein translocase subunit SecA (Escherichia coli (strain K12)) (UniProt P10408); assay: Assay to Identify E. coli SecA ATPase Inhibitors; type: functional; details: 30 µM
[2] = molecular target: T1, Ubiquitin-activating enzyme e1, putative (Leishmania donovani (strain BPK282A1)) (UniProt E9BSI1); assay: Leishmania donovani Ubiquitin Activating Enzyme (LdE1); type: functional; details: 30 µM
T1 sequence (whole entry): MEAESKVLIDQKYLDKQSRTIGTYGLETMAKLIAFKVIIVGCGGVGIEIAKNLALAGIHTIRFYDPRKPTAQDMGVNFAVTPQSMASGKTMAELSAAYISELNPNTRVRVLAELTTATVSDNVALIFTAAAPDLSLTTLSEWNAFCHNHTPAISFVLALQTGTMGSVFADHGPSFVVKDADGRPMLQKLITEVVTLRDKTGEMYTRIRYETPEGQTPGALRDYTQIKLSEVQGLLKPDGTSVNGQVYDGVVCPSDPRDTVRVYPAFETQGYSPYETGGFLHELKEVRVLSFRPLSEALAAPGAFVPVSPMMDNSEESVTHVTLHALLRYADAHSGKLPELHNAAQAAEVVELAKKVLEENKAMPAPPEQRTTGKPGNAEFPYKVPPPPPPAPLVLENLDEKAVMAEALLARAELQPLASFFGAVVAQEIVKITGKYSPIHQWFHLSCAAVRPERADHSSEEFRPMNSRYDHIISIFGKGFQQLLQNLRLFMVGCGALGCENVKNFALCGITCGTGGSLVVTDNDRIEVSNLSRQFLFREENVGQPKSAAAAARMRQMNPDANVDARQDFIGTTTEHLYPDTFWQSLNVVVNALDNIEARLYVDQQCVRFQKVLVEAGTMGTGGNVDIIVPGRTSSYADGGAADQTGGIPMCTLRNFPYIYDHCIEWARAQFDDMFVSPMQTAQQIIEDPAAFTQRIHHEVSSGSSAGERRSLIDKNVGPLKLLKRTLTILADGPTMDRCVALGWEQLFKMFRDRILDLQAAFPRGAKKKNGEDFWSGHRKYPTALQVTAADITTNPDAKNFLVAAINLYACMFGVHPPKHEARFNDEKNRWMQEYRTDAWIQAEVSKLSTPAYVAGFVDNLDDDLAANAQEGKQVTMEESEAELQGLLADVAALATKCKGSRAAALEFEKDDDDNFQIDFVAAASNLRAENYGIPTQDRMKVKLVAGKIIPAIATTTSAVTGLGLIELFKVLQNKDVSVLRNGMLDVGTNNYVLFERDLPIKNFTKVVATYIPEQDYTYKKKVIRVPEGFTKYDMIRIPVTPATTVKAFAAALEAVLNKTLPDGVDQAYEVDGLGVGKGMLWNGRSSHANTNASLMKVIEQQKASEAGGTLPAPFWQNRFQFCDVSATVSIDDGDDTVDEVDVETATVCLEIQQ

[3] = molecular target: AMP-activated protein kinase, AMPK (Homo sapiens) (UniProt P54646+O43741+P54619+Q9UGJ0+Q9Y478+Q13131+Q9UGI9); assay: AMP-dependent Kinase enzyme assay. An in vitro enzyme assay that detects ADP turnover that is directly proportional to AMPK activity. This uses naive AMPK that is activated during the assay with MK-8722; type: functional; details: 30 µM
[4] = molecular target: Sialic acid-binding Ig-like lectin 9 (Homo sapiens) (UniProt Q9Y336); assay: Hs-Siglec9 ALPHAscreen SOP 20170721; details: 10 µM
Sialic acid-binding Ig-like lectin 9 (Homo sapiens), sequence (Q9Y336 whole entry): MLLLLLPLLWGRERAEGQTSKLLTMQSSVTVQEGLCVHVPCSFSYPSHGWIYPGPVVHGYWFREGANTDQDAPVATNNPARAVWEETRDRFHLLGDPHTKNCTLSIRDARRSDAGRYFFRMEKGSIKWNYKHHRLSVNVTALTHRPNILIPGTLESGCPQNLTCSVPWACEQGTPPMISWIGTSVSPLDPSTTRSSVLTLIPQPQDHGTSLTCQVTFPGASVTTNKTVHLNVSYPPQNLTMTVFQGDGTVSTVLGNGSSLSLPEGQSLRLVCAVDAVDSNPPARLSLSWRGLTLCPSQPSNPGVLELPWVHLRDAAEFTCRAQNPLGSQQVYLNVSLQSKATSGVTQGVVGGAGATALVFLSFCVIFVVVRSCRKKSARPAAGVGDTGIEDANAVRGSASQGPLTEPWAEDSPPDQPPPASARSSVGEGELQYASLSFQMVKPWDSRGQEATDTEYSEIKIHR

Trypanosoma cruzi = assay: Trypanosoma cruzi phosphomannomutase and mannose-1-phosphate guanylyltransferase assay; type: functional; details: 10 µM
[5] = molecular target: T2, Arginase-2, mitochondrial (Homo sapiens) (UniProt P78540); assay: in vitro enzyme assay to detect the production of urea directly proportional to the activity of Arginase II; type: functional; details: 33.3 µM; also: in the data most compounds retested in dose-response had high values
T2 sequence (whole entry): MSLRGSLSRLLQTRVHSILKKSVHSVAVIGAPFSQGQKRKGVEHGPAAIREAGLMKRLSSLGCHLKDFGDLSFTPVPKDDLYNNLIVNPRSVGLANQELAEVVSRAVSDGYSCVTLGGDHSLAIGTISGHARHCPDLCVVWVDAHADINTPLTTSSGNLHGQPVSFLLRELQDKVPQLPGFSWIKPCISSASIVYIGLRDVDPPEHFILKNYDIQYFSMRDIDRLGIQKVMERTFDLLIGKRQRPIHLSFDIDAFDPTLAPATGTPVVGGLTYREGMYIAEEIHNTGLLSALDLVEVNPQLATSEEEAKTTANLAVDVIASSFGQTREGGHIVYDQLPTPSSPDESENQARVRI

[6] = molecular target: T3, Proteasome subunit beta (Trypanosoma cruzi) (UniProt O96673); assay: Trypanosoma cruzi proteasome chymotrypsin-like activity (TcProtChymo) assay.; also: in the data most compounds retested in dose-response had high values; type: functional; details: 9.37 µM
T3 sequence (whole entry): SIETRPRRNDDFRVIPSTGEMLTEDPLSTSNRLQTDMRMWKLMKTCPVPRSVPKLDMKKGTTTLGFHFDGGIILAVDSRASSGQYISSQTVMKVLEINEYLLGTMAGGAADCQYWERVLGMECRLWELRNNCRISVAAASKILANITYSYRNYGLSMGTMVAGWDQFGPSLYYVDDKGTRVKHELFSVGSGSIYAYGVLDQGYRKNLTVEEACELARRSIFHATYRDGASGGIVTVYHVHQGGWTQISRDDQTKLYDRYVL

Homo sapiens = species: Homo sapiens; assay: To identify inhibition of the IFN signalling (Jak-Stat) pathway via expression of an eGFP reporter gene under the control of an IFN-stimulated response element (ISRE) containing MxA promoter.; type: functional; details: 30 µM
[7] = molecular target: T4, Tyrosyl-tRNA synthetase, putative (Trypanosoma cruzi (strain CL Brener)) (UniProt Q4DSP6); assay: Trypanosoma cruzi tyrosyl tRNA synthetase (TcYRS) _High Tyrosine SOP; type: functional; details: 30 µM; also: in the data most compounds retested in dose-response had high values
T4 sequence (whole entry): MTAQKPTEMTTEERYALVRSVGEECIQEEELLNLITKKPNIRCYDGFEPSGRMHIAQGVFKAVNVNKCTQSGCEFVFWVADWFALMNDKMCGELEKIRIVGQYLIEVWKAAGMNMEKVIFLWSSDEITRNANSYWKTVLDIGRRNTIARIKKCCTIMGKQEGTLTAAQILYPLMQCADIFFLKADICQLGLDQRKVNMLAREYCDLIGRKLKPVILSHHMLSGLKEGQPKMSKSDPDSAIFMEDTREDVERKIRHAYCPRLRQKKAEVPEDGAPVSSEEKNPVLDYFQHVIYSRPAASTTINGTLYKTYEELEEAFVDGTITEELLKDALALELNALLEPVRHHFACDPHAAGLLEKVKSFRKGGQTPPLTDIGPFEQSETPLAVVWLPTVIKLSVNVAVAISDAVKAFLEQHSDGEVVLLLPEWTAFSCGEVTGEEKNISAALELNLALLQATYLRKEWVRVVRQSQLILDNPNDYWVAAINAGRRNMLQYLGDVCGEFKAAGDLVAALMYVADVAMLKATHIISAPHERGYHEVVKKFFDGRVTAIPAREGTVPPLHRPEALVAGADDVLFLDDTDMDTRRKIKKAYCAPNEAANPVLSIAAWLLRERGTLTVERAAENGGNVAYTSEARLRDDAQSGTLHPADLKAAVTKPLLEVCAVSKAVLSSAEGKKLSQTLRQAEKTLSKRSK

[8] = molecular target: T4, Tyrosyl-tRNA synthetase, putative (Trypanosoma cruzi (strain CL Brener)); assay: Trypanosoma cruzi tyrosyl tRNA synthetase (TcYRS) SOP; type: functional; details: 30 µM
[9] = molecular target: Chromo domain-containing protein 1 (Saccharomyces cerevisiae (strain ATCC 204508 / S288c) (Baker's yeast)) (UniProt P32657); assay: ScCHD-1 Enzyme Inhibition Assay; type: functional; details: 30 µM; also: in the data most compounds retested in dose-response had high values
Chromo domain-containing protein 1 (Saccharomyces cerevisiae (strain ATCC 204508 / S288c) (Baker's yeast)), sequence (P32657 whole entry, the tested form may be a part): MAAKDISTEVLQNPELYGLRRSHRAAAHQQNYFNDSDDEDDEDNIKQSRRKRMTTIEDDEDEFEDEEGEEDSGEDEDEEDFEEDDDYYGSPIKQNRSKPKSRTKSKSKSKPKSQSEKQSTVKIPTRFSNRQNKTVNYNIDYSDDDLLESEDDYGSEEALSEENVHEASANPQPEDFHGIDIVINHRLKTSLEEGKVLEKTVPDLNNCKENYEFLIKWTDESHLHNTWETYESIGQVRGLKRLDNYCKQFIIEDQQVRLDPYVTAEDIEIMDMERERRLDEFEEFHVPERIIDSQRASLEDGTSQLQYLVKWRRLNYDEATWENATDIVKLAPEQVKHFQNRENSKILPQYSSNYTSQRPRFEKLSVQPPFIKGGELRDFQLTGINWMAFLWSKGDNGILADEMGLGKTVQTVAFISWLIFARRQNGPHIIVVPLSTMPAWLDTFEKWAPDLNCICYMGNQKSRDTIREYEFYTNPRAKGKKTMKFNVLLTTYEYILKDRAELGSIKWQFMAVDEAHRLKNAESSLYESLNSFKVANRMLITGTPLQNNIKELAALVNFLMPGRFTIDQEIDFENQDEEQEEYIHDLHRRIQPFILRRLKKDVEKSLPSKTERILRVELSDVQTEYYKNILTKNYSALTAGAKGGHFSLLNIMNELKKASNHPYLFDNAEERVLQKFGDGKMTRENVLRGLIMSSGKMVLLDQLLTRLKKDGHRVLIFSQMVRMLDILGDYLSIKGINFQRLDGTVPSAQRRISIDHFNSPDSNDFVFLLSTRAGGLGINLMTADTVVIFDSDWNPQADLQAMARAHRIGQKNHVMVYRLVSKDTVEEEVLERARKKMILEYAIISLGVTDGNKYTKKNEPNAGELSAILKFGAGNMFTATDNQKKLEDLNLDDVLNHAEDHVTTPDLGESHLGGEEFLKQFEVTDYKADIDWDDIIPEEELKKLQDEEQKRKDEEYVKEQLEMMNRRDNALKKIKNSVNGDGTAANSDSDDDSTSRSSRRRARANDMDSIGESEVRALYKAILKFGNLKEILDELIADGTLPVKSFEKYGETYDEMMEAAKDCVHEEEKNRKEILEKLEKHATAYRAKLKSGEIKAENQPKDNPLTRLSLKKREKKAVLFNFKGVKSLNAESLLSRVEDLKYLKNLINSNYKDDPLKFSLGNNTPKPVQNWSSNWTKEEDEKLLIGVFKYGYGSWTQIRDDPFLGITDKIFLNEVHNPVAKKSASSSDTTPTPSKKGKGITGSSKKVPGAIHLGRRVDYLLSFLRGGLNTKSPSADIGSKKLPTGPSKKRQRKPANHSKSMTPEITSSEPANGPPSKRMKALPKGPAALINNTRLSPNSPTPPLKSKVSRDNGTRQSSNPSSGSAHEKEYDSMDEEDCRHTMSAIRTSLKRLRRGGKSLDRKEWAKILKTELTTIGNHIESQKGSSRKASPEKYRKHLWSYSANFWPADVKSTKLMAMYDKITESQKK

Protein translocase subunit SecA (Escherichia coli (strain K12)), sequence (P10408 whole entry): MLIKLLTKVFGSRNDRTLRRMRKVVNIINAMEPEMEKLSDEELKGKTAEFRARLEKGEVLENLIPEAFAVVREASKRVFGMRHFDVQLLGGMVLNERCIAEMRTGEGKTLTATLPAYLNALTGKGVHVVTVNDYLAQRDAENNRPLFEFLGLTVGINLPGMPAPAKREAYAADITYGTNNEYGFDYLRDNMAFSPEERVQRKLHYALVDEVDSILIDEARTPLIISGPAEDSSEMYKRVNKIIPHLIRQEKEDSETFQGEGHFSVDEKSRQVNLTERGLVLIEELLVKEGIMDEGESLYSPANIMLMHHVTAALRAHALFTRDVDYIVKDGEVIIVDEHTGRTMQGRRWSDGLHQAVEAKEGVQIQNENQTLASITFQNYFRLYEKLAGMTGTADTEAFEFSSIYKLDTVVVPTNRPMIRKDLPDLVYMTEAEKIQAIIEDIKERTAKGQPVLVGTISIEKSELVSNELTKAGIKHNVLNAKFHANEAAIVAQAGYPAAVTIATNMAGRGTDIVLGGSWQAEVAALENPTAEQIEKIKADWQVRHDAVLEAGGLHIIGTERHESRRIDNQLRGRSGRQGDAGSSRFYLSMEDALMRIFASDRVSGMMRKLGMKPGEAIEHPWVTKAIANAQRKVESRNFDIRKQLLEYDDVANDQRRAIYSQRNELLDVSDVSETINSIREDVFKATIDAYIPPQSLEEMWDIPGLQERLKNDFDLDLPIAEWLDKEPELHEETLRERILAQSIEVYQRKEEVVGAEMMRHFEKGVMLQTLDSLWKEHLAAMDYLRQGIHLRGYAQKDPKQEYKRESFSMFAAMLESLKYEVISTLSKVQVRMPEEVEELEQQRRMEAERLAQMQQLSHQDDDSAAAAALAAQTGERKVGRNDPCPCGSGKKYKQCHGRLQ

Structure (SMILES) | Percent Effect [1] | Percent Effect [2] | Percent Effect [3] | Percent Effect [4] | Percent Effect (Trypanosoma cruzi) | Percent Effect [5] | Percent Effect [6] | Percent Effect (Homo sapiens) | Percent Effect [7] | Percent Effect [8] | Percent Effect [9]
Cn1ncc2c(=O)[nH]c(CN3CCCC3Cc3ccccc3)nc21 (stereo not given) | -2.29% | 15.8% | -0.517% | 3.61% | 9.62% | -3.24% | 2.28% | 9.4% | 8.37% | 18.5% | -6.42%
Cc1csc(N2CCCN(C(=O)C(C)n3ccnc3)CC2)n1 (stereo not given) | -4.19% | 8.11% | 5.77% | 0.506% | 6.78% | -2.77% | -0.718% | 10.8% | 5.94% | 15.8% | 1.79%
Cc1cc(C)c(CNC(=O)N2CCN(c3ncccn3)CC2)c(=O)[nH]1 | -6.02% | 7.89% | -4.85% | 6.02% | 5.08% | 3.45% | 16.5% | 2.72% | 3.43% | 7.32% | -10.9%
COc1cccc(C)c1C(=O)N1C[C@@H](CN(C)C)[C@@H](CO)C1 | -3.79% | 5.2% | -2.32% | 7.05% | 2.26% | -2.76% | 9.15% | -12.3% | 6.45% | 11.1% | -0.303%
COc1ccccc1CC(=O)NS(C)(=O)=O | -4.83% | 5.2% | 1.28% | 1.8% | -1.87% | -1.42% | 7.6% | 20.4% | 4.85% | 14.6% | -6.74%
CC(C)N1CCC(Cc2cc(-c3cccc(C(=O)O)c3)ncn2)C1 (stereo not given) | 1.6% | -9.46% | 7.52% | 4.36% | -1.78% | -0.232% | 2.5% | 0.46% | 2.15% | 1.3% | 20.8%
Cc1nnc(C(C)N2CCN(Cc3ccc4c(c3)OCO4)CC2)o1 (stereo not given) | -8% | 8.11% | -13.4% | 7.45% | -4.62% | -4.01% | -0.36% | 13.3% | -0.493% | -8.64% | 2.83%
COc1ccccc1CN1CC[C@]2(C[C@H](OC)CO2)C1 | -4.71% | 9.33% | 3.5% | 4.02% | -4.52% | -12.5% | 15% | -8.4% | 5.29% | 7.69% | -5.98%
Cn1nc(C2CCN(C(=O)Cc3cccc(F)c3)CC2)c2cccnc21 | -2.77% | -6.76% | 12.2% | 3.61% | 4.35% | -0.232% | 6.71% | 14.9% | 1.07% | 6.49% | -3.75%
CC(C)OCCOCc1cccc(NC(=O)NCc2ccncc2)c1 | 2.27% | 13% | -7.84% | -0.138% | -0.295% | -11% | 11.5% | 30.4% | 6.45% | 13.6% | -2.65%
